In PubChem BioAssay (Tox21):
Where “and” joins values, the source holds several entries; their conditions need not be identical. Identical values can stand only once. Inconclusive results are not listed. More than one record can exist for a structure, and the calls need not agree. Calls of active or inactive are those of the source. Unless noted, the call rests on the fitted dose curve; in most records, active means well fitted curve in the direction sought with a large enough effect in the repeat runs; inconclusive means weak or mixed curves; inactive means no such curve, though single readings can be large; an effect the other way counts as inactive or inconclusive.

What was measured:
[1] = qHTS assay to test for compound auto fluorescence at 535 nm (green) in HEK293 cells (AID 720680)
[2] = qHTS assay to test for compound auto fluorescence at 460 nm (blue) in HEK293 cell free culture (AID 720681)
Summary of the method: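 Compounds were added to cell-free DMEM with 10% FBS and fluorescence read directly. The blue channel used 405 nm excitation and 460 nm emission, with triamterene as the reference fluorophore.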

[3] = qHTS assay to test for compound auto fluorescence at 535 nm (green) in HEK293 cell free culture (AID 720682)
Summary of the method: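 Compounds were pin-transferred into cell-free DMEM with 10% FBS, and green fluorescence was read at excitation 485 nm and emission 535 nm. Intensities were expressed as fluorescein-equivalent values.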

[4] = qHTS assay to test for compound auto fluorescence at 590 nm (red) in HEK293 cell free culture (AID 720683)
Summary of the method: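 Cell-free wells of DMEM with 10% FBS received compound, and intrinsic fluorescence was read at excitation/emission 540/590 nm. Values expressed as equivalence to Rose Bengal sodium.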

[5] = qHTS assay to test for compound auto fluorescence at 590 nm (red) in HepG2 cell free culture (AID 720684)
Summary of the method: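 Rose Bengal sodium served as the reference for red signal. Test compounds were dispensed into serum-containing MEM (10% FBS) without cells, and plates were read at 540/590 nm.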

[6] = qHTS assay to test for compound auto fluorescence at 460 nm (blue) in HepG2 cell free culture (AID 720685)
Summary of the method: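 Cell-free plates of MEM plus 10% FBS received 23 nL compound or DMSO vehicle; blue-channel (405/460 nm) intensity scored against triamterene as reference fluorophore.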

[7] = qHTS assay to test for compound auto fluorescence at 460 nm (blue) in HepG2 cells (AID 720687)
Summary of the method: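 HepG2 cells in MEM with 10% FBS, attached overnight at 37 C, were exposed to compound or DMSO for 1 hr at 37 C, 5% CO2. Blue fluorescence was read at 405/460 nm, with triamterene as reference fluorophore.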

[8] = target: Glucocorticoid receptor (Homo sapiens) (UniProt P04150); assay: qHTS assay to identify small molecule agonists of the glucocorticoid receptor (GR) signaling pathway (AID 720691; active means well fitted activation curve with a large enough effect in the signal ratio in the repeat runs, not every such curve was filed as active; the % refers to the signal ratio)
Sequence of Glucocorticoid receptor (Homo sapiens) (P04150 whole entry, looked up): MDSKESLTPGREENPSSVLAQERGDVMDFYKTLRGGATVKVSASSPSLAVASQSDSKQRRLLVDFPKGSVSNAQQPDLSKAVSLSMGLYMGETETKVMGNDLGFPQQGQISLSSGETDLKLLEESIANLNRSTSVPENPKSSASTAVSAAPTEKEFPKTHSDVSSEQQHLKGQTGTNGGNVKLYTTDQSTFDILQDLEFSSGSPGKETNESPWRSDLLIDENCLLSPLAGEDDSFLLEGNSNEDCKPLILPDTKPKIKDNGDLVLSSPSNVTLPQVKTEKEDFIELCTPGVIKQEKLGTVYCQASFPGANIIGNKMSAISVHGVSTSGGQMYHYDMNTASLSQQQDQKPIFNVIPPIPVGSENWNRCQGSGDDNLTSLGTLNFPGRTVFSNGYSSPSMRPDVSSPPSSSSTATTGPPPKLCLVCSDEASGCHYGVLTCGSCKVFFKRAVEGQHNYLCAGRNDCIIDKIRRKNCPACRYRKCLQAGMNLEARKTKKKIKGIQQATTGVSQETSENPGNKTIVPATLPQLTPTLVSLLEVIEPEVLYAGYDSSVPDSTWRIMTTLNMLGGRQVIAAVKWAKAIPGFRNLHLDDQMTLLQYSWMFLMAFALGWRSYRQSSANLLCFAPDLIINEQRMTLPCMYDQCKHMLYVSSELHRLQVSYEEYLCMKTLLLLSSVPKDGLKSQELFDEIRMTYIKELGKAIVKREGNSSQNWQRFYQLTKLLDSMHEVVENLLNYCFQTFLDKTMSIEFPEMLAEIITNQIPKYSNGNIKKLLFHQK
Summary of the method: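 Measures GR pathway activation through a GRE-beta-lactamase reporter stably integrated in HeLa cells, with 18 h compound treatment at 37 C and fluorescence detection using a FRET substrate.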

[9] = target: Glucocorticoid receptor (Homo sapiens) (UniProt P04150); assay: qHTS assay to identify small molecule antagonists of the glucocorticoid receptor (GR) signaling pathway (AID 720692; active means well fitted inhibition curve with a large enough effect in the signal ratio in the repeat runs, not every such curve was filed as active; the % refers to the signal ratio)
Summary of the method: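 Tox21 10K library screened in concentration-response for blockade of dexamethasone (5 nM final)-induced GRE-bla reporter activity in HeLa cells; 18 h treatment, fluorescence read.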

[10] = qHTS assay to identify small molecule antagonists of the glucocorticoid receptor (GR) signaling pathway - cell viability counter screen (AID 720693); further: nearly all actives have a fitted effect of over 55% in size
[11] = qHTS assay for identifying genotoxic compounds that show differential cytotoxicity against isogenic chicken DT40 cell lines with known DNA damage response pathways - Rev3 mutant cell line (AID 743014); further: nearly all actives have a fitted effect of over 55% in size; further: potency means the concentration at half of the fitted maximal effect
[12] = qHTS assay for identifying genotoxic compounds that show differential cytotoxicity against isogenic chicken DT40 cell lines with known DNA damage response pathways - Rad54/Ku70 mutant cell line (AID 743015); further: nearly all actives have a fitted effect of over 60% in size; further: potency means the concentration at half of the fitted maximal effect
[13] = qHTS assay to identify small molecule antagonists of the androgen receptor (AR) signaling pathway - cell viability counter screen (AID 743033; further: nearly all actives have a fitted effect of over 45% in size)
[14] = qHTS assay to identify small molecule antagonists of the androgen receptor (AR) signaling pathway using the MDA cell line - cell viability counter screen (AID 743041; further: nearly all actives have a fitted effect of over 45% in size)
Summary of the method: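 Cytotoxicity counter screen: MDA-kb2 AR-luc cells, compound + R1881, 16 h, 37C, 0% CO2; CellTiter-Fluor added at 15.5 h, fluorescence read after 30 min.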

[15] = qHTS assay to test for compound auto fluorescence at 535 nm (green) in HepG2 cell free culture (AID 720686)
[16] = qHTS assay for identifying genotoxic compounds that show differential cytotoxicity against isogenic chicken DT40 cell lines with known DNA damage response pathways - wild type cell line (AID 743012); further: nearly all actives have a fitted effect of over 60% in size; further: potency means the concentration at half of the fitted maximal effect
Summary of the method: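 Endpoint: CellTiter-Glo luminescence, 30 min RT. Cells: wild type DT40, 300/well. Exposure: compounds in DMSO, 40 h, 37 C/5% CO2, after ~0.5 h pre-incubation.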

[17] = target: Androgen receptor (Homo sapiens) (UniProt P10275); assay: qHTS assay to identify small molecule antagonists of the androgen receptor (AR) signaling pathway (AID 743035; active means well fitted inhibition curve with a large enough effect in the signal ratio in the repeat runs, not every such curve was filed as active; the % refers to the signal ratio)
Sequence of Androgen receptor (Homo sapiens) (P10275 whole entry, looked up): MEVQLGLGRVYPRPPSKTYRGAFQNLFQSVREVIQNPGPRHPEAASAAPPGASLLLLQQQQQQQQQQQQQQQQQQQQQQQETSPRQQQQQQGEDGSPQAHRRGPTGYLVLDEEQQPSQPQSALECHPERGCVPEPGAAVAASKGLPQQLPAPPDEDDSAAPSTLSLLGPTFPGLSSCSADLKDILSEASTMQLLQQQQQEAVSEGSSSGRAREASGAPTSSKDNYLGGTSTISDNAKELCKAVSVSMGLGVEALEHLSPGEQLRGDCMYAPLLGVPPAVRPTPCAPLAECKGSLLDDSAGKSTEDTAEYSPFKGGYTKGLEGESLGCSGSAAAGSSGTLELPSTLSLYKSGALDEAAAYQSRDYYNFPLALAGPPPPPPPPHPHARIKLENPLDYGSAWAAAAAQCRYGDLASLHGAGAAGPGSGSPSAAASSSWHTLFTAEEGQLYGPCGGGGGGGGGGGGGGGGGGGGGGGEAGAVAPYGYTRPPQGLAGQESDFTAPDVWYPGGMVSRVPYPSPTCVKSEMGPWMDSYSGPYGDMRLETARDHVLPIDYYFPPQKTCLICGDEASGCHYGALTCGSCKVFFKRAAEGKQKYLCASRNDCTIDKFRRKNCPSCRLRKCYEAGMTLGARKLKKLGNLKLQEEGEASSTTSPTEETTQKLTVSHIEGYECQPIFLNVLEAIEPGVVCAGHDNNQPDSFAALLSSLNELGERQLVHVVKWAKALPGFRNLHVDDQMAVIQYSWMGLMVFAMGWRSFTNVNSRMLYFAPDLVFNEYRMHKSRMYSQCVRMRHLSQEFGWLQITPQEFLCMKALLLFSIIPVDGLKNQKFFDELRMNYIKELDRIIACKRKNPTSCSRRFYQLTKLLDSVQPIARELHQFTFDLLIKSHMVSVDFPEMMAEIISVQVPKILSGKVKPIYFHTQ
Summary of the method: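 R1881 agonist challenge of a HEK293 UAS-beta-lactamase AR reporter line in the presence of compound (16 h, 37C); signal taken as FRET fluorescence after 2 h with LiveBLAzer B/G substrate at room temperature.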

[18] = target: Androgen receptor (Homo sapiens) (UniProt P10275); assay: qHTS assay to identify small molecule agonists of the androgen receptor (AR) signaling pathway (AID 743036; active means well fitted activation curve with a large enough effect in the signal ratio in the repeat runs, with a control signal flat, not every such curve was filed as active; the % refers to the signal ratio)
Summary of the method: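 Activation was read as beta-lactamase FRET signal from LiveBLAzer B/G substrate, added for 2 h at room temperature. Before that, GeneBLAzer AR-UAS-bla GripTite (HEK293) cells had 16 h compound exposure at 37C.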

[19] = target: Androgen receptor (Homo sapiens) (UniProt P10275); assay: qHTS assay to identify small molecule agonists of the androgen receptor (AR) signaling pathway using the MDA cell line (AID 743040; further: nearly all actives have a fitted effect of over 20% in size); conditions: MDA-kb2 AR-luc cells, MMTV luciferase, 16 h, stronger effect = higher value
Summary of the method: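 Luciferase read-out, ONE-Glo, 30 min RT. Cells: MDA-kb2 AR-luc, MMTV promoter with AR and GR response elements. Compound exposure 16 h, 37C, 0% CO2, after 5 h pre-incubation. qHTS agonist mode.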

[20] = target: Androgen receptor (Homo sapiens) (UniProt P10275); assay: qHTS assay to identify small molecule antagonists of the androgen receptor (AR) signaling pathway using the MDA cell line (AID 743042; further: nearly all actives have a fitted effect of over 55% in size)
Summary of the method: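 MDA-kb2 breast carcinoma cells carrying MMTV-luciferase (AR/GR responsive) were co-treated with compounds and the agonist R1881 for 16 h at 37C. Inhibition read as ONE-Glo luminescence; CellTiter-Fluor fluorescence measured in parallel for cytotoxicity.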
On the % scale 0 is the no-effect control and ±100 the full control effect.

CC(=O)OC/C=C(\C)CCC=C(C)C
inactive: outcome [1] | Potency [2] | outcome [3] | outcome [4] | outcome [5] | Potency [6] | Potency [7] | outcome [8] | Potency [9] | Potency [10] | Potency [11] | Potency [12] | Potency [13] | Potency [14]

CCc1cccc(CC)c1N
inactive: outcome [1] | Potency [2] | outcome [3] | outcome [4] | outcome [5] | Potency [6] | outcome [15] | Potency [7] | outcome [8] | Potency [10] | Potency [16] | Potency [11] | Potency [12] | Potency [13] | Potency [17] | Potency [18] | activity change ([19]; at 70.3 µM (top of the series)) 0.738% | activity change ([19]; at 95 µM (top of the series)) 0.21% | Potency [14] | Potency [20]

O=c1c(O)c(-c2ccc(O)c(O)c2)oc2cc(O)cc(O)c12
inactive: outcome [1] | Potency [2] | outcome [3] | outcome [4] | outcome [5] | Potency [6] | outcome [15] | Potency [7] | Potency [10] | Potency [13] | Potency [14]
active: Potency [11] 54.5 µM and 27.5 µM and 61.1 µM | Potency [12] 30.7 µM and 24.5 µM and 61.1 µM

CC(=O)OC[C@H]1O[C@@](COC(C)=O)(O[C@H]2O[C@H](COC(C)=O)[C@@H](OC(C)=O)[C@H](OC(C)=O)[C@H]2OC(C)=O)[C@@H](OC(C)=O)[C@@H]1OC(C)=O
inactive: outcome [1] | Potency [2] | outcome [3] | outcome [4] | outcome [5] | Potency [6] | outcome [15] | Potency [7] | outcome [8] | Potency [10] | Potency [11] | Potency [12] | Potency [13] | Potency [14]

CC(C)(C)NC[C@H](O)COc1nsnc1N1CCOCC1
inactive: outcome [1] | Potency [2] | outcome [3] | outcome [4] | outcome [5] | Potency [6] | outcome [15] | Potency [7] | outcome [8] | Potency [10] | Potency [11] | Potency [12] | Potency [13] | Potency [14]

Clc1cccc(Cl)c1NC1=NCCN1
inactive and 61.1 µM (active): Potency [11]
inactive: outcome [1] | Potency [2] | outcome [3] | outcome [4] | outcome [5] | outcome [15] | Potency [7] | outcome [8] | Potency [9] | Potency [10] | Potency [16] | Potency [12] | Potency [13] | Potency [14]

CC(=O)CC(=O)N(C)C
inactive: outcome [1] | Potency [2] | outcome [3] | outcome [4] | outcome [5] | Potency [6] | Potency [7] | outcome [8] | Potency [10] | Potency [16] | Potency [11] | Potency [12] | Potency [13] | Potency [14]

NC1CCCCC1N (stereo not drawn)
inactive: outcome [1] | Potency [2] | outcome [3] | outcome [4] | outcome [5] | Potency [7] | outcome [8] | Potency [10] | Potency [16] | Potency [11] | Potency [12] | Potency [13] | Potency [14]

CCn1cc(C(=O)O)c(=O)c2cc3c(cc21)OCO3
inactive: outcome [1] | Potency [2] | outcome [3] | outcome [4] | outcome [5] | outcome [15] | Potency [7] | Potency [10] | Potency [16] | Potency [11] | Potency [12] | Potency [13] | Potency [14]

O=C1C(N(CO)C(=O)NCO)N(CO)C(=O)N1CO (stereo not drawn)
inactive: outcome [1] | Potency [2] | outcome [3] | outcome [4] | outcome [5] | outcome [15] | Potency [7] | Potency [10] | Potency [16] | Potency [11] | Potency [12] | Potency [13] | Potency [14]

Cc1cc(C)cc(O)c1
inactive: outcome [1] | Potency [2] | outcome [3] | outcome [4] | outcome [5] | Potency [6] | Potency [7] | outcome [8] | Potency [10] | Potency [11] | Potency [12] | Potency [13] | Potency [14]

OC1CCCCC1
inactive: outcome [1] | Potency [2] | outcome [3] | outcome [4] | outcome [5] | outcome [15] | Potency [7] | outcome [8] | Potency [10] | Potency [11] | Potency [12] | Potency [13] | Potency [14]

COc1c2ccoc2cc2oc(=O)ccc12
inactive: outcome [1] | Potency [2] | outcome [3] | outcome [4] | outcome [5] | outcome [15] | Potency [7] | outcome [8] | Potency [9] | Potency [10] | Potency [16] | Potency [11] | Potency [12] | Potency [13] | Potency [14]

Cc1ccc([N+](=O)[O-])cc1N
inactive: outcome [1] | Potency [2] | outcome [3] | outcome [4] | outcome [5] | Potency [7] | Potency [10] | Potency [16] | Potency [11] | Potency [12] | Potency [13] | Potency [14]

CC[N+](CC)(CC(=O)Nc1c(C)cccc1C)Cc1ccccc1
inactive and 43.3 µM (active): Potency [16]
inactive: outcome [1] | Potency [2] | outcome [3] | outcome [4] | outcome [5] | Potency [6] | Potency [7] | Potency [10] | Potency [12] | Potency [13] | Potency [14]
inactive and 30.6 µM (active): Potency [11]

CCCCCCC(=O)O
inactive: outcome [1] | Potency [2] | outcome [3] | outcome [4] | outcome [5] | Potency [7] | outcome [8] | Potency [9] | Potency [10] | Potency [11] | Potency [12] | Potency [13] | Potency [14]

Cc1ncc(CO)c(CO)c1O
inactive: outcome [1] | Potency [2] | outcome [3] | outcome [4] | outcome [5] | Potency [7] | Potency [10] | Potency [16] | Potency [11] | Potency [12] | Potency [13] | Potency [14]

CCCN(CCC)C(=O)SCC
inactive: outcome [1] | Potency [2] | outcome [3] | outcome [4] | outcome [5] | outcome [15] | Potency [7] | outcome [8] | Potency [10] | Potency [16] | Potency [11] | Potency [12] | Potency [13] | Potency [17] | Potency [18] | activity change ([19]; at 70.3 µM (top of the series)) 1.01% | activity change ([19]; at 95 µM (top of the series)) -1.98% | Potency [14] | Potency [20]
